The values that follow come from PubChem BioAssay (NCI).

What all share (assay): NCI-60 one-dose screen, 48 h (100 = growth as untreated, 0 = no growth, -100 = all killed)
Holding throughout (conditions): 10 µM unless noted

For test [1], the system named is SK-MEL-2 melanoma.
Test [2] deals with EKVX NSCLC.
Test [3] concerns SN12C renal.
The test system of test [4] is UO-31 renal.
For test [5], the system named is TK-10 renal.
The subject of test [6] is ACHN renal.
In test [7] the test system is CAKI-1 renal.
In test [8] the test system is A498 renal.
Test [9] has as its system CCRF-CEM leukemia.
Test [10] concerns MOLT-4 leukemia.
The subject of test [11] is SR leukemia.
The subject of test [12] is RPMI-8226 leukemia.
The test system of test [13] is OVCAR-8 ovarian.
Test [14] deals with OVCAR-5 ovarian.
Test [15] relates to OVCAR-4 ovarian.
The subject of test [16] is SK-OV-3 ovarian.
The test system of test [17] is IGROV1 ovarian.
The subject of test [18] is OVCAR-3 ovarian.
For test [19], the system named is HS 578T breast.
The test system of test [20] is NCI/ADR-RES ovarian.

The panel holds about 83,000 compounds, 20% with a hit somewhere; the sample as a whole holds those more often.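 Cells were grown in 96-well plates and exposed to the test compound at a single concentration for 48 hours; results are reported as percent growth, with values below 10 considered active.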 Unmarked numbers belong to inactive results. Active and inactive are the calls of the source.

As for `CCCCOc1ccc(NC(=O)n2nc(NC(C)=O)c3cc(NC(C)=O)ccc32)cc1`, the growth in [1] was 95%; in test [2], 68.7%; in [3], 92.2%; in [4], 80.9%; in test [5], 89.9%; in [6] it was 95.3%. In addition, the growth in test [7] is 89.2%; in [8] it was 105%; in test [9], 62.1%; in test [10], 52%; in [11], 88.4%; in test [12] it was 76.9%. Further, the growth in test [13] is 92.5%; in test [14], 114%; in test [15] it was 106%; in test [16], 117%; in test [17] it was 95.3%; in [18] it was 98%. For the same molecule, the growth is 103% in test [19] and 105% in test [20].
On to `COCCCN=C(N)c1ccc(NC(=O)c2ccc(C(=O)Nc3ccc(C(N)=NCCCOC)cc3)cc2)cc1`, for which the growth was 102% in [1]; 76.9% in test [2]; 95% in test [3]; 96.6% in [4]; 113% in test [5]; 113% in test [6]. Also, the growth in [7] was 95.2%; in test [8], 208%; in test [9], 108%; in test [10], 85.9%; in test [11], 72.3%; in test [12], 63.2%. Besides, the growth in test [13] was 106%; in test [14], 110%; in [15], 105%; in [16], 115%; in [17], 120%; in test [18] it was 154%. The growth in test [19] was 151%; in test [20], 112%.
Regarding `C/C(=C(/c1ccc(O)cc1)c1ccc(OCCN2CCCC2)cc1)c1ccccc1`, the growth in test [1] is 63.1%; in test [2], 62.5%; in test [3], 72.4%; in [4], 55.3%; in test [5], 79.6%; in test [6], 68.5%. The growth was 65.1% in [7]; 80.5% in test [8]; 60.7% in test [9]; -1.64% (active) in test [10]; -11.3% (active) in test [11]; 11.9% in test [12]. Further, the growth in test [13] is 83%; in test [14], 80.5%; in test [15] it was 54.5%; in test [16], 80.1%; in test [17] it was 76.1%; in [18] it was 74%. Besides, the values for the growth in test [19] and in test [20] were 66.8% and 62.9%, respectively.
Regarding `CCN(C(=O)CN1CCN(c2cc3c(cc2F)c(=O)c(C(=O)O)cn3C2CC2)CC1)c1nc(-c2ccc(OC)cc2)cs1`, the growth is 79.2% in [1]; 58.9% in test [2]; 9.96% (active) in test [3]; 33% in test [4]; 77.2% in test [5]; 78% in [6]. Besides, the growth was 75.7% in test [7]; 66.6% in [8]; 61.2% in test [9]; 70.6% in test [10]; 23.7% in test [11]; 3.09% (active) in test [12]. Moreover, the growth is 59.6% in test [13]; 92% in test [14]; 37.2% in test [15]; 97.1% in test [16]; 67.4% in [17]; 6.96% (active) in test [18]. Further, the growth in [19] was 81.8%; in test [20], 59.3%.
Regarding `COc1cccc(-c2nc3sccn3c2-c2ccnc(NCCCNS(=O)(=O)c3ccc(Cl)cc3)c2)c1`, the growth in test [1] was 45.3%; in test [2], 47.8%; in [3] it was 41.1%; in test [4], 11.9%; in test [5], 83.1%; in test [6], 36.3%. Moreover, the growth is 32.6% in test [7]; 38.7% in [8]; 23.2% in test [9]; 21.6% in test [10]; 50% in test [11]; 9.05% (active) in test [12]. Moreover, the growth was 31.1% in [13]; 90.6% in [14]; 43.1% in test [15]; 75.3% in [16]; 42% in test [17]; 51.3% in [18]. In addition, the growth is 65.3% in [19] and 26.9% in test [20].
Consider `Cc1ccc(N)cc1F`, for which the growth in test [1] was 97.1%; in test [2], 98%; in test [3], 96%; in test [4], 92.6%; in test [5], 123%; in test [6] it was 99.8%. Further, the growth was 74.5% in [7]; 98.2% in [8]; 102% in test [9]; 92.3% in test [10]; 121% in [11]; 121% in test [12]. The growth in [13] was 96.4%; in [14], 109%; in test [15], 113%; in test [16] it was 102%; in [17], 104%; in [18] it was 102%. Further, the growth in [19] is 86.4%; in [20] it was 94.2%.
In the case of `CCCCCC(=O)Oc1ccc(/C(=C(\C)c2ccccc2)c2ccc(OCCN(CC)CC)cc2)cc1`, the growth in test [1] was 87.6%; in test [2] it was 92.5%; in test [3], 79.8%; in test [4], 48.4%; in [5], 74.6%; in test [6] it was 87.9%. The growth was 99.7% in test [7]; 84.8% in [8]; 63.9% in test [9]; 46.1% in [10]; 17.7% in test [11]; 46.5% in test [12]. Moreover, the growth in [13] is 81.9%; in [14] it was 87.6%; in test [15] it was 84%; in test [16], 75.2%; in test [17] it was 75.9%; in test [18] it was 86.6%. For the same molecule, the growth in test [19] was 35.6%; in [20] it was 74.2%.
`COCCCNc1nc(NC(=O)c2ccc(F)cc2C)cc(-c2cccnc2)n1`: the growth is 95.6% in test [1]; 108% in test [2]; 91.1% in test [3]; 88.5% in test [4]; 111% in test [5]; 109% in test [6]. In addition, the growth in [7] was 99.1%; in test [8], 85.4%; in test [9] it was 96.5%; in test [10] it was 93.9%; in test [11], 110%; in [12] it was 90.2%. Further, the growth in test [13] was 91.6%; in [14], 106%; in [15], 117%; in [16], 108%; in [17], 109%; in [18] it was 106%. For the same molecule, the growth is 94% in test [19] and 94.2% in test [20].
